Assay results taken from PubChem BioAssay.
The source made the active and inactive calls.

What was measured:
[1] = tested on: Plasmodium falciparum Sir2 (PF13_0152, Sir2A); experiment: pfSir2 binders on small-molecule microarrays, primary screen, biochemical, small-molecule microarray, 635 nm fluorescence (AID 1098); details: small-molecule microarray binding, fluorescence 635 nm; higher = more signal;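 also: score merges spot fluorescence intensity with its signal-to-noise ratio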
[2] = small-molecule microarray binders of probe aDKK1, primary screen, biochemical, biotinylated probe, 635/667 nm fluorescence (AID 1099); details: higher = more signal;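 also: score merges 667nm spot fluorescence with signal to noise across triplicate slides; reference of the scale not given here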
[3] = small-molecule microarray binders of probe aCHRDL2, primary screen, biochemical, biotinylated probe, 635/667 nm fluorescence (AID 1100); details: higher = more signal
[4] = splicing luciferase reporter signal modulators, primary screen, spliceosome inhibition project, cell-based, HEK293, splice +/- reporter (AID 1101); details: luminescence, 24 h, higher = more signal, called active from +8 up or from −8 down;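 also: HEK293 cells carrying a splicing-competent luciferase reporter gene; test concentration not given here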
[5] = biological target: Fibroblast growth factor 10 (Homo sapiens) (UniProt O15520); experiment: FGF10 binders on small-molecule microarrays, primary screen, biochemical, small-molecule microarray, 635 nm fluorescence (AID 1102); details: FGF10 binding, fluorescence 635 nm, higher = more signal
Sequence of Fibroblast growth factor 10 (Homo sapiens) (O15520 whole entry, looked up): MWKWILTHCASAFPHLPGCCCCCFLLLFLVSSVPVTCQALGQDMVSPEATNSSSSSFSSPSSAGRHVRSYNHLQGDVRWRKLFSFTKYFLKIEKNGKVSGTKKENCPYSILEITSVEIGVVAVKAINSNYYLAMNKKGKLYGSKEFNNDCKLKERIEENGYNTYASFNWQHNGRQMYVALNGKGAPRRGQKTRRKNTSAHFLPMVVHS

[6] = tested on: glycogen synthase kinase-3 (GSK3A per assay name; protocol says GSK3B); experiment: GSK3 binders on small-molecule microarrays, primary screen, biochemical, small-molecule microarray, 635 nm fluorescence, GSK3A (AID 1103); details: small-molecule microarray binding, fluorescence 635 nm; higher = more signal; also: the record names both GSK3A and GSK3B
[7] = biological target: Epidermal growth factor receptor (Homo sapiens) (UniProt P00533); experiment: EGFR binders on small-molecule microarrays, primary screen, biochemical, small-molecule microarray, 635 nm fluorescence (AID 1104); details: EGFR binding, higher = more signal;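 also: score merges 667 nm emission intensity with spot signal to noise over triplicate slides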
Sequence of Epidermal growth factor receptor (Homo sapiens) (P00533 whole entry, looked up): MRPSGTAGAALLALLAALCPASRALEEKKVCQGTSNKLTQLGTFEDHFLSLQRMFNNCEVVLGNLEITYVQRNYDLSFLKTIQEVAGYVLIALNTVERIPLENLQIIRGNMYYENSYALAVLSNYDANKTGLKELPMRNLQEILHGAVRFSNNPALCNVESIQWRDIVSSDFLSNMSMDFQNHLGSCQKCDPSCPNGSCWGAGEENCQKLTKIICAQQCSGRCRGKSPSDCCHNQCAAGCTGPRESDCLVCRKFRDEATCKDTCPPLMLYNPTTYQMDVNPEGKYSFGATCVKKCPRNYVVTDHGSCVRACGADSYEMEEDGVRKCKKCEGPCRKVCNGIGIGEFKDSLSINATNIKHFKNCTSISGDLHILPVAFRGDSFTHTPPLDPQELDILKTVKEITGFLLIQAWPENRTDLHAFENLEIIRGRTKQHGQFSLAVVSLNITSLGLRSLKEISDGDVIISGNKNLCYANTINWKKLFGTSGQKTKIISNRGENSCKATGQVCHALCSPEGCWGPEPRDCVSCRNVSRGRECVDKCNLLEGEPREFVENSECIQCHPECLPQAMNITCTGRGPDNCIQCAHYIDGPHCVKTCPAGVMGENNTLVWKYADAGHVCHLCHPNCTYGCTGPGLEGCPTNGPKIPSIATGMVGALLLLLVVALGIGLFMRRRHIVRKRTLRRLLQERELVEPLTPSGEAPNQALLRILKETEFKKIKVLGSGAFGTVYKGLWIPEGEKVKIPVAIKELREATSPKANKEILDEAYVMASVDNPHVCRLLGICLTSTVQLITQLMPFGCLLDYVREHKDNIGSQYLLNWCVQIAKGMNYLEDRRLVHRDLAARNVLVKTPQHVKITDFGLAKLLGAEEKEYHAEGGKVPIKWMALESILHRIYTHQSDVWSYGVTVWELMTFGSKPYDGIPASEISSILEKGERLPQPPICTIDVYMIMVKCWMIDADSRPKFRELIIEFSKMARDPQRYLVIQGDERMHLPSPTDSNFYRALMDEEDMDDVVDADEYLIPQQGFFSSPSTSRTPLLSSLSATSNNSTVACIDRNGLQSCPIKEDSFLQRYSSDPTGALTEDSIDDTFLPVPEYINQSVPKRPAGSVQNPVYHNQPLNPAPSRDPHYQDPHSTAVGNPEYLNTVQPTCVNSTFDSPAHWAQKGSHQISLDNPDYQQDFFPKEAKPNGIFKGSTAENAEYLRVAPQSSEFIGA

[8] = biological target: Follistatin-related protein 3 (Homo sapiens) (UniProt O95633); experiment: FSTL3 binders on small-molecule microarrays, primary screen, biochemical, small-molecule microarray, 635 nm fluorescence (AID 1105); details: FSTL3 binding, higher = more signal;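 also: score merges emission near 667 nm and signal to noise per printed spot across three slides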
Sequence of Follistatin-related protein 3 (Homo sapiens) (O95633 whole entry, looked up): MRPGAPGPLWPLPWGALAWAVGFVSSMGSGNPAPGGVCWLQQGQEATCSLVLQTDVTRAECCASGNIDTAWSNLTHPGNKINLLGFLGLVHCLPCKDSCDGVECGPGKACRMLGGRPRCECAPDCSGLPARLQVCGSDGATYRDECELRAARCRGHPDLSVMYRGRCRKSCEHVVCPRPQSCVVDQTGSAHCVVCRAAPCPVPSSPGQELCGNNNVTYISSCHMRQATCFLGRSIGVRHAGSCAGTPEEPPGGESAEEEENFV

[9] = biological target: Dickkopf-related protein 1 (Homo sapiens) (UniProt O94907); experiment: DKK1 binders on small-molecule microarrays, primary screen, biochemical, small-molecule microarray, 635 nm fluorescence scan (AID 1106); details: DKK1 binding, higher = more signal;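 also: score merges emission near 667 nm with signal to noise over three replicate slides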
Sequence of Dickkopf-related protein 1 (Homo sapiens) (O94907 whole entry, looked up): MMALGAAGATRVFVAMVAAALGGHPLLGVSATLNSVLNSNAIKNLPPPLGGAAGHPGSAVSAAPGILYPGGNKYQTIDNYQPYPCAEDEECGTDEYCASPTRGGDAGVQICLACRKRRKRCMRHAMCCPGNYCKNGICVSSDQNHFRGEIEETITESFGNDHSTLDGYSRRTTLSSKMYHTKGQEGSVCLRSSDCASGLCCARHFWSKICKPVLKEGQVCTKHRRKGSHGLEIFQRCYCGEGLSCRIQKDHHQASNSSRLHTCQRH

[10] = tested on: Inhibin beta A chain (activin A); experiment: INHBA (activin A) binders on microarrays, primary screen, biochemical, small-molecule microarray, 635 nm fluorescence scan (AID 1107); details: small-molecule microarray binding, higher = more signal;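 also: mouse activin A protein probed at 4.33 µg/mL on printed slides; score merges bound-protein fluorescence near 667 nm with spot signal-to-noise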

Row | SMILES | composite z-score [1] | composite z-score [2] | composite z-score [3] | z-score [4] | composite z-score [5] | composite z-score [6] | composite z-score [7] | composite z-score [8] | composite z-score [9] | composite z-score [10]
1 | C=CCOC(=O)[C@@H]1[C@H]2C(=O)O[C@H](c3ccccc3)[C@H](c3ccccc3)N2[C@H](c2ccc(OCCOC(=O)[C@H]3C[C@H]4C(=O)N[C@@H](Cc5ccccc5)C(=O)N4[C@H]3c3ccc(O)cc3)cc2)[C@@]12C(=O)Nc1ccc(I)cc12 | 1.54 | 0.232 | 0.163 | 0.00712 (inactive) | 1.22 | 1.33 | 0.906 | 1.29 | 1.26 | -0.418
2 | C=CCOC(=O)[C@@H]1[C@H]2C(=O)O[C@H](c3ccccc3)[C@H](c3ccccc3)N2[C@H](c2ccc(OCCOC(=O)[C@H]3C[C@H]4C(=O)N[C@@H](CCCC[N+](C)(C)C)C(=O)N4[C@H]3c3cccc(OCCO)c3)cc2)[C@@]12C(=O)Nc1ccc(I)cc12 | 1.53 | 0.135 | -0.0036 | -0.241 (inactive) | 1.21 | 1.29 | 1.32 | 1.43 | 1.7 | 0.538
3 | C=CCN1C(=O)[C@@]2(O[C@@H](CCO)[C@H]([Si](C)(C)c3ccc(OC)cc3)[C@H]2C)c2cc(N3C(=O)COc4ccccc43)ccc21 | 1.16 | -0.447 | -0.0458 | -3.26 (inactive) | 0.993 | 0.324 | -0.289 | 0.193 | -0.609 | -0.145
4 | O=C1OCC=C[C@H]2OC34C=CCN(Cc5ccccc5)C(=O)[C@H]3N(CCCO)C(=O)[C@@H]4[C@@H]12 (stereo not given in full) | 0.995 | 1.16 | 0.907 | -0.589 (inactive) | 0.0676 | 0.301 | -0.692 | 0.37 | -0.896 | 1.22
5 | [N-]=[N+]=Nc1ccccc1[C@@H]1OC(c2ccc(OCCCO)cc2)=N[C@]1(CCS(=O)(=O)c1ccccc1)C(=O)N1CCCCC1 | 1.39 | 1.63 | 1.41 | -0.261 (inactive) | 1.05 | 0.85 | 0.098 | 0.811 | -0.423 | 1.36
6 | COc1cc(NN2C(C(O)c3ccccc3)C=CC3C(=O)N(c4ccccc4)C(=O)C32)cc(OC)c1OC (stereo not given) | 1.53 | 0.256 | 0.862 | -0.412 (inactive) | 1.28 | 1.14 | 0.257 | 1.47 | 0.0142 | 0.706
7 | COCC1C2CC[C@H]3C(OCc4ccc(F)cc4C(F)(F)F)OC[C@]4(C)[C@H]3C2=C(CN4C(=O)OC(C)(C)C)[C@H](C)C1COC (stereo not given in full) | 1.45 | 1.04 | 1.23 | -0.625 (inactive) | 0.189 | 0.366 | 0.0761 | 0.45 | 0.202 | 0.939
8 | O=c1cccc(-c2cccc3ccccc23)o1 | 1.06 | 0.849 | 1.23 | 0.873 (inactive) | -0.52 | -0.274 | -1.18 | -0.218 | -0.951 | 1.46
9 | CCCCCCC#C[Si](O[C@H](c1ccccc1)c1cn([C@H](C)c2ccccc2)nn1)(C(C)C)C(C)C | 0.693 | -0.167 | -0.365 | -0.209 (inactive) | 0.547 | 0.565 | 0.483 | 0.841 | 1.25 | 0.327
10 | COc1ccc([Si](C)(C)[C@H]2[C@H](CC(=O)N3Cc4ccccc4C[C@H]3CO)O[C@@]3(C(=O)N(Cc4cccc(I)c4)c4ccccc43)[C@@H]2C)cc1 | 0.391 | -0.29 | -0.162 | -1.73 (inactive) | 1.15 | 0.346 | 1.4 | 1.36 | 1.57 | 1.76
11 | CCN(CC)c1ccc(N2CC=CC34O[C@@H]5/C=C\CCCOC(=O)C5[C@H]3C(=O)N(CCCO)[C@@H]4C2=O)cc1 (stereo not given in full) | 1.47 | -0.136 | 0.808 | 0.821 (inactive) | -1.04 | -0.422 | -1.48 | -0.88 | -1.75 | -0.222
12 | O=C1C2C=CC(C(O)c3ccccn3)N(Nc3ccccc3F)C2C(=O)N1c1ccccc1 (stereo not given) | 0.205 | 0.19 | 0.461 | -0.0196 (inactive) | 0.0698 | -0.0392 | 0.0563 | -0.0532 | 0.124 | 0.926
13 | CCOC(=O)N1C(c2ccc(OCCCO)cc2)=NC(C(=O)OC)N1C(=O)OCC (stereo not given) | 0.587 | -0.164 | 0.0258 | -0.641 (inactive) | 0.909 | 1.28 | 0.431 | 1.39 | 0.471 | -0.298
14 | O=C1C2C=CC(C(O)CCc3ccccc3)N(Nc3ccccc3)C2C(=O)N1c1ccccc1 (stereo not given) | 0.692 | 1.18 | 1.29 | 0.35 (inactive) | 0.714 | 1.26 | -0.0133 | 0.425 | -0.194 | 0.205
15 | COc1cc(CO)cc(I)c1O[C@H]1C=C(C(=O)NCCO)C[C@@H](N(CCc2cccc(F)c2)C(=O)CCC2CCCC2)[C@@H]1O | 1.1 | 0.0556 | 0.252 | -1.37 (inactive) | 1.54 | 1.01 | -0.261 | 0.716 | 0.897 | 0.733
16 | Cc1ccc(N2C(=O)c3ccccc3[C@@H](C(=O)NCC(C)C)[C@@H]2c2ccc(CO)cc2)nc1 | 1.48 | -0.244 | 0.544 | 0.337 (inactive) | -0.617 | -0.813 | -1.26 | -1.19 | -0.52 | 0.244
17 | [N-]=[N+]=NCc1ccccc1C[C@]1(C(=O)N2CCOCC2)N=C(c2ccc(OCCCO)cc2)O[C@H]1c1ccccc1 | 0.947 | 0.102 | 0.904 | -1.18 (inactive) | 1.39 | 0.551 | -0.458 | 0.223 | -0.774 | 0.275
18 | COc1ccc([Si](C)(C)[C@H]2[C@H](CC(=O)N3CCC[C@H]3CO)O[C@@]3(C(=O)N(c4ccccc4)c4ccccc43)[C@@H]2C)cc1 | 1.28 | -0.344 | -0.28 | -1.82 (inactive) | -0.174 | -0.828 | 0.138 | 0.051 | 0.487 | 0.581
19 | COc1ccc([Si](C)(C)[C@H]2[C@H](CC(=O)N(CCO)Cc3ccccc3)O[C@@]3(C(=O)N(Cc4cccc(N5C(=O)c6cccc7cccc5c67)c4)c4ccccc43)[C@@H]2C)cc1 | 0.803 | -0.534 | 0.0901 | -2.5 (inactive) | 0.158 | 0.0107 | 0.148 | 0.303 | 0.491 | 0.9
20 | O=C1c2ccccc2[C@](Cc2ccccc2I)(C(=O)O)[C@H](c2ccc(CO)cc2)N1Cc1ccccc1C(F)(F)F | 0.674 | -0.483 | -0.388 | 0.185 (inactive) | -0.414 | 0.464 | -0.709 | 0.19 | -0.376 | 0.353
21 | C=CC[C@@]1(C(=O)NCCN2CCOCC2)N=C(c2ccc(OCCCO)cc2)O[C@@H]1c1ccccc1CN=[N+]=[N-] | 1.02 | 1.06 | 1.3 | -1.05 (inactive) | 0.205 | 0.62 | -0.357 | 0.221 | 0.137 | 1.46
22 | NC(=O)[C@@]1(CCS(=O)(=O)c2ccccc2)N=C(c2ccc(OCCCO)cc2)O[C@H]1c1ccccc1 | 1.28 | 0.518 | 0.7 | -0.675 (inactive) | 1.08 | 0.953 | -0.151 | -0.437 | 0.015 | 0.564
